Test results as given in PubChem BioAssay.
Values joined by “and” are separate entries in the source; they are usually repeats but may differ in a detail not shown here. Equal values may be shown once. Active and inactive are the calls of the source. Unless noted, the rule behind the calls is not given here.

How the values were obtained:
[1] = P. berghei load reduction in hepatocytes – cell-based, HepG2, luciferase luminescence, HepG2 viability, primary screen (AID 624349; in the data active = parasite load remaining mostly below about 12%, no sharp cut-off; inactive = mostly above about 10%;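 note: 100% = mean of DMSO negative control wells on the same plate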); conditions: P. berghei liver stage in HepG2, luciferase luminescence, concentration not given here; parasite load remaining: stronger effect = lower value; viability: measured here: HepG2 viability without parasites
[2] = Wnt pathway potentiators raising nuclear beta-catenin – imaging, WNT3A-conditioned medium, mouse C2C12, NPC library, primary screen (AID 1117326; in the data active = nuclear beta-catenin stimulation mostly above about 4.2%, no sharp cut-off; inactive = mostly below about 10%); conditions: stronger effect = higher value
[3] = growth inhibition of GSK3B-pretreated HCT116 cells – cell-based, CellTiter-Glo, 0.2 to 20 µM (AID 1117336;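 active = compounds lowering colon cancer cell viability after pretreatment blocking the GSK3B kinase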); conditions: HCT116 viability after GSK3B inhibitor, at 20 µM, stronger effect = higher value
[4] = inhibition of endothelial tube formation, primary screen, imaging, VEGF stimulated, CD31 staining, tube area, NPC library (AID 1117340;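 active = compound that reduces growth-factor-driven endothelial tube area in a mixed cell culture, no cutoff stated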); conditions: VEGF-stimulated ADSC/ECFC co-culture, at 10 µM, stronger effect = higher value
[5] = HCT116 colon cancer cell growth inhibition, primary screen, CellTiter-Glo luminescence, NPC library (AID 1117342;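 active = compounds that lower survival of HCT116 colon cancer cells in the luminescence readout, no numeric limit stated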); conditions: at 20 µM (top of the series)
[6] = reduced SW480 viability measured with CellTiter-Glo, NPC library, primary (AID 1117343;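 active = compounds that lower viability of the colon cancer cells in the luminescence readout, with no numeric limit stated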); conditions: CellTiter-Glo luminescence; at 20 µM (top of the series) unless noted
[7] = NPC library primary testing for decreased DLD-1 cell viability via CellTiter-Glo (AID 1117346;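 active = compounds that lower survival of DLD-1 colon cancer cells in the luminescence readout, no cutoff given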); conditions: DLD-1 viability, CellTiter-Glo luminescence; at 20 µM (top of the series)
[8] = modulation of C. elegans fzo-1 (AID 1259413);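 note: fzo-1 mutant C. elegans worms in liquid wells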; conditions: C. elegans fzo-1 modulator screen, mean read-out; stronger effect = higher value
[9] = EMT-state selective cytotoxicity in co-culture – imaging, PC-3E GFP, TEM4-18 mCherry, primary screen (AID 1345086;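 active = compounds killing one labelled cell type while sparing the other, by normalised counts and ratio limits, not self-fluorescent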;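 for all read-outs here: cells exposed to compound for 72 h before imaging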;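 for red/green cell ratio (normalised): normalised mesenchymal count divided by normalised epithelial count so high means epithelial killing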); conditions: PC-3E GFP / TEM4-18 mCherry co-culture, imaging cell counts, at 1 µM; for red/green cell ratio (normalised): actives lie on both sides, counts scaled to control wells, 1 = unselective
[10] = MELAS cybrid and Rieske KO viability enhancers – cell-based, MELAS cybrids, Rieske KO mouse fibroblasts, CellTiter-Glo, primary screen (AID 1508586;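 active = mean z-score across replicates of 1.96 or higher in either the MELAS or the Rieske mutant cell line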;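 note: z relative to plate mean and SD of compound and empty wells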); conditions: low glucose
[11] = biological target: Mitogen-activated protein kinase 7 (Homo sapiens) (UniProt Q13164); test: Gal4-ERK5 driven luciferase induction – cell-based, HTS, primary screen (AID 1508626;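 active = luciferase signal above three times the same-plate solvent-only control wells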;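 note: luciferase driven by Gal4-ERK5 fusion binding five Gal4 sites before minimal TATA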); conditions: HeLa Gal4-ERK5 transactivation, 18 h, at 5 µM, stronger effect = higher value
Chain of Mitogen-activated protein kinase 7 (Homo sapiens) (Q13164 whole entry, looked up, the tested form may be a part): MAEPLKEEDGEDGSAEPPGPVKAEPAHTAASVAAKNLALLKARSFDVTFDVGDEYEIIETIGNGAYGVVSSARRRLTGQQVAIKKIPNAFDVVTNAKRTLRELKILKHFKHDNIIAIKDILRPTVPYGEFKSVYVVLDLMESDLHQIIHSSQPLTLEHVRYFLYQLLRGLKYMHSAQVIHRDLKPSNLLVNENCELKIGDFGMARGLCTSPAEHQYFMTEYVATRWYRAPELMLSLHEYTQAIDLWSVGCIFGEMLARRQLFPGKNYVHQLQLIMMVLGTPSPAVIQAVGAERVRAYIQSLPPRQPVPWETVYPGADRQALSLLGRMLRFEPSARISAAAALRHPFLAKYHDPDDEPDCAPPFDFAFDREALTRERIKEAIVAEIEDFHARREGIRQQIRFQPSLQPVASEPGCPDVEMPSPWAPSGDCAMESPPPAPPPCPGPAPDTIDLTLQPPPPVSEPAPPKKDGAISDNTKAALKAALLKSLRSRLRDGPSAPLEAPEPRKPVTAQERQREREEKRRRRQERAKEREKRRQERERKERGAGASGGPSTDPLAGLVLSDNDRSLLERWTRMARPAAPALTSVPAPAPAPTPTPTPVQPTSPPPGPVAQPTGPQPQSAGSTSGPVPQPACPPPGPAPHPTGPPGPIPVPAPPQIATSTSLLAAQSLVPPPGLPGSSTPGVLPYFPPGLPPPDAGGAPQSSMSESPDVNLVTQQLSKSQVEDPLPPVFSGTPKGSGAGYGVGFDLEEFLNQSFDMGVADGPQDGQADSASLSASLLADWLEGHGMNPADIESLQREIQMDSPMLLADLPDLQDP

[12] = galactose survival enhancers in mitochondrial complex I cybrids – cell-based, galactose medium, ATP luminescence, primary screen (AID 1645843;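 active = z-score of at least 1.8 in each of two replicates, scored against plate mean and spread of sample wells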;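 note: positive z means more ATP and so rescue of galactose-driven cybrid death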); conditions: complex I mutant cybrid cells, 72 h, stronger effect = higher value
[13] = compounds altering viability of human ES cells (AID 493140); conditions: human embryonic stem cell survival screen; stronger effect = higher value;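 note: cells exposed to compounds for four days before counting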
[14] = stimulators of insulin release from INS-1E, primary screen, cell-based, 5 mM glucose, NPC library (AID 1117329;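 active = compound raises insulin release from rat beta cells at 5 mM glucose, no numeric limit stated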); conditions: rat INS-1E insulin secretion, at 10 µM, stronger effect = higher value
[15] = GLP1 release stimulators, primary, NCI-H716, NPC library (AID 1117341;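 active = compound raises GLP1 secretion from the human gut endocrine cells, with no numeric limit stated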); conditions: NCI-H716 cells, at 10 µM, stronger effect = higher value
[16] = biological target: 6-phosphogluconate dehydrogenase, decarboxylating (Homo sapiens) (UniProt P52209); test: inhibition of human phosphogluconate dehydrogenase – biochemical, recombinant enzyme, NADPH absorbance, primary screen (AID 1159550;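 active = at least 20% inhibition of 6-phosphogluconate dehydrogenase activity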); conditions: recombinant 6PGD, NADPH absorbance 341 nm; at 10 µM; stronger effect = higher value
Chain of 6-phosphogluconate dehydrogenase, decarboxylating (Homo sapiens) (P52209 whole entry, looked up): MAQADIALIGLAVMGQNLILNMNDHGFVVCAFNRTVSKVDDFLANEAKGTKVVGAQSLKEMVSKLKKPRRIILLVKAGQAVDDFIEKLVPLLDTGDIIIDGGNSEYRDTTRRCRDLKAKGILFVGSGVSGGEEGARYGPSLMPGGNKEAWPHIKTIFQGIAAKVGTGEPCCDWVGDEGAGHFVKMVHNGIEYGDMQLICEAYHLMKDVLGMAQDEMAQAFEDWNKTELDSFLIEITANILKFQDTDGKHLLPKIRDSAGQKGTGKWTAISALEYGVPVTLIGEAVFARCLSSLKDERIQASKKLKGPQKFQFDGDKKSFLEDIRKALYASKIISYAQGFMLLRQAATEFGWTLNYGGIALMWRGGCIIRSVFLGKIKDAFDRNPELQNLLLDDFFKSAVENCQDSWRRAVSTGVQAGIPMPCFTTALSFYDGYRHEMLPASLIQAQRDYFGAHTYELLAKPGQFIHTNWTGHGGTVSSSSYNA

[17] = blockers of cellular phospholipid synthesis – cell-based, LOPAC library, screen 4, primary screen (AID 1347384); conditions: animal cells, phospholipid biosynthesis inhibition screen; at 10 µM
[18] = biological target: NAD(+) hydrolase SARM1 (Homo sapiens) (UniProt Q6SZW1); test: blocking NAD cleavage by SARM1 SAM-TIR – cell lysate, NAD-Glo luminescence (AID 1508614;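 active = compound whose remaining NAD level is above about 45 nM, limit read from the data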;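 note: higher remaining NAD means stronger inhibition of SARM1 NADase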); conditions: SAM-TIR HEK293T lysate NADase, at 1 µM, stronger effect = higher value
Chain of NAD(+) hydrolase SARM1 (Homo sapiens) (Q6SZW1 whole entry, looked up): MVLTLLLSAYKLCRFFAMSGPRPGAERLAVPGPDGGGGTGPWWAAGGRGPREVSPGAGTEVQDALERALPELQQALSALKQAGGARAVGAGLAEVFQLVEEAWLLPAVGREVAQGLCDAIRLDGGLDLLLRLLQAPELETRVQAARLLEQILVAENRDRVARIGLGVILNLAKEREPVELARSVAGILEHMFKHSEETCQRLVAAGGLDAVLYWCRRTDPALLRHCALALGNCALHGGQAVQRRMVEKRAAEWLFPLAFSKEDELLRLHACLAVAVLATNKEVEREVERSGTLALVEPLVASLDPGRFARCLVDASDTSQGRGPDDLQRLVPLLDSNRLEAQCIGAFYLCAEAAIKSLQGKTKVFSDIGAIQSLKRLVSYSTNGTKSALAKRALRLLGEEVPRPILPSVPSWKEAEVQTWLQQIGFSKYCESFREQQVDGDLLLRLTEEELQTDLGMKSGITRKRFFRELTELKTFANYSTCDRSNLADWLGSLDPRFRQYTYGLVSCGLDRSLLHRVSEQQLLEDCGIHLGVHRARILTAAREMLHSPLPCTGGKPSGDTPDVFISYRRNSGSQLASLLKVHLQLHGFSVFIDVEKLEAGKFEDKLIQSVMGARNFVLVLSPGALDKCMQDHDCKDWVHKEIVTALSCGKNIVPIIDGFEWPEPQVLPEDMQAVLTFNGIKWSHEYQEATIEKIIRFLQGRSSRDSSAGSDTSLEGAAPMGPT

[19] = viability loss with induced miR-34 in A549 – imaging, A549 dox-inducible miR-34, nuclei and caspase counts, primary screen (AID 1347080;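 active = compounds whose cell count with miR-34 switched on is under 0.7 times the count with it off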); conditions: A549 miR-34 inducible, Hoechst nuclei count, 48 h
[20] = measured here: epithelial PC-3E GFP cell survival
[21] = measured here: mesenchymal TEM4-18 mCherry cell survival
[22] = MELAS cybrid survival, CellTiter-Glo 48 h, stronger effect = higher value
[23] = Rieske KO mouse fibroblast survival, CellTiter-Glo 72 h

NC(=O)c1cccnc1
1.2: normalised cell number [9, 21]
200% and 89.4% and 114%: viability [1]
0.704 and -0.543 and -0.673: z-score [10, 23]
1.05: normalised cell number [9, 20]
7.7%: nuclear beta-catenin stimulation ([2]; stimulation, at 2 µM)
inactive: parasite load remaining [1] 64% and 68.4% and 18% | nuclear beta-catenin stimulation ([2]; at 10 µM) 0.1% | viability decrease [3] 7% | tube area decrease [4] -7.9% | inhibition of viability [5] 11.2% | viability decrease (inhibition) [6] 1.3% | viability decrease (inhibition) [7] 4.3% | mean signal [8] 256 | red/green cell ratio (normalised) [9] 1.14 | z-score [10, 22] -0.258 and -0.151 and -0.172 | luciferase signal [11] 32 AU | z-score [12] 0.75 and 0.635

O=C(O)C1CCC1
inactive: nuclear beta-catenin stimulation ([2]; at 10 µM) -0.9% | viability decrease [3] -0.7% | inhibition of viability [5] 13.6% | viability decrease (inhibition) [6] 1.4% | viability decrease (inhibition) [7] 6.3%
6.2%: nuclear beta-catenin stimulation ([2]; stimulation, at 2 µM)

CCn1cc(C(=O)O)c(=O)c2ccc(C)nc21
1.09: normalised cell number [9, 20]
0.97: normalised cell number [9, 21]
inactive: survival [13] 18 | insulin secretion stimulation [14] -1.7% | viability decrease [3] 10.1% | tube area decrease [4] 2% | GLP1 secretion stimulation [15] 3.3% | inhibition of viability [5] 10.9% | viability decrease (inhibition) [6] 30.9% | viability decrease (inhibition) [7] -0.43% | inhibition [16] -7.36% | mean signal [8] 268 | red/green cell ratio (normalised) [9] 0.88 | outcome [17] | remaining NAD [18] 10 nM | luciferase signal [11] 44 AU

CC12CCC(CC1)C(C)(C)O2
0.94: normalised cell number [9, 21]
17.2%: nuclear beta-catenin stimulation ([2]; stimulation, at 2 µM)
1.13: normalised cell number [9, 20]
inactive: nuclear beta-catenin stimulation ([2]; at 10 µM) 1.8% | viability decrease [3] 4.1% | inhibition of viability [5] 7.2% | viability decrease (inhibition) [6] 5% | viability decrease (inhibition) [7] 4.4% | inhibition [16] -15.6% | red/green cell ratio (normalised) [9] 0.83 | remaining NAD [18] 10 nM

CC(C)OC(=O)C(C)(C)Oc1ccc(C(=O)c2ccc(Cl)cc2)cc1
inactive: survival [13] 16.9 | nuclear beta-catenin stimulation ([2]; at 10 µM) 1.9% | inhibition [16] 13.2% | mean signal [8] 232 | red/green cell ratio (normalised) [9] 1.01 | outcome [17] | z-score [10, 22] 0.204 and 1.22 and 0.396 | remaining NAD [18] 10 nM | luciferase signal [11] 56 AU | z-score [12] -1 and -1.21 and -1.85
6.9%: nuclear beta-catenin stimulation ([2]; stimulation, at 2 µM)
active: viability decrease [3] 81.1% | inhibition of viability [5] 81.4% | viability decrease (inhibition) [6] 75.1% | viability decrease (inhibition) [7] 57.5%
1: normalised cell number [9, 20] | normalised cell number [9, 21]
0.718 and 0.00922 and -0.202: z-score [10, 23]

Oc1ccc(O)cc1
7800 and 7820: cell count ([19]; measured here: total cells with miR-34 induction, stronger effect = lower value)
8040 and 8490: cell count ([19]; measured here: total cells without miR-34 induction)
inactive: parasite load remaining [1] 24.8% and -0.995% | nuclear beta-catenin stimulation ([2]; at 10 µM) 10.9% | viability decrease [3] 45.2% | inhibition of viability [5] -47.7% | viability decrease (inhibition) [6] 20.4% | viability decrease (inhibition) [7] -15% | inhibition [16] 10.8% | red/green cell ratio (normalised) [9] 1.14 | fold change ([19]; stronger effect = lower value, cell number ratio, induced over uninduced) 0.97 and 0.922 | outcome [17] | remaining NAD [18] 10 nM | luciferase signal [11] 40 AU | z-score [12] -1.04
1.29: normalised cell number [9, 21]
92.7% and 79.1%: viability [1]
14.4%: nuclear beta-catenin stimulation ([2]; stimulation, at 2 µM)
0.837 and 1.69: fold change ([19]; measured here: relative caspase fold change +Dox/-Dox)
1.14: normalised cell number [9, 20]

CCO[C@H](Cc1ccc(OCCc2ccc(OS(C)(=O)=O)cc2)cc1)C(=O)O
inactive: nuclear beta-catenin stimulation ([2]; at 10 µM) 1.2% | viability decrease [3] 8.6% | inhibition of viability [5] -7.7% | viability decrease (inhibition) [6] -5.9% | viability decrease (inhibition) [7] -11.3%
7.6%: nuclear beta-catenin stimulation ([2]; stimulation, at 2 µM)

CCCC(=O)Nc1ccc(OCC(O)CNC(C)C)c(C(C)=O)c1 (configuration not stated)
-0.138 and 0.913: z-score [10, 23]
inactive: survival [13] 12.1 | insulin secretion stimulation [14] 0.7% | viability decrease [3] -32% | tube area decrease [4] 13.3% | GLP1 secretion stimulation [15] 0.9% | inhibition of viability [5] 2.87% | viability decrease (inhibition) [6] 15.1% | viability decrease (inhibition) [7] -8.8% | inhibition [16] 5.09% | mean signal [8] 238 | red/green cell ratio (normalised) [9] 0.87 | z-score [10, 22] -0.162 and 0.587 | remaining NAD [18] 10 nM | luciferase signal [11] 60 AU | z-score [12] 1.51
0.93: normalised cell number [9, 21]
1.07: normalised cell number [9, 20]

CN(C)C(=O)C(CCN1CCC(O)(c2ccc(Cl)cc2)CC1)(c1ccccc1)c1ccccc1
active: viability decrease [3] 64.9% | inhibition of viability [5] 90.6% | viability decrease (inhibition) [6] 99.6% | viability decrease (inhibition) [7] 88.2%
1.3: normalised cell number [9, 20]
1.33: normalised cell number [9, 21]
-1.34 and 0.463 and -0.456: z-score [10, 23]
inactive: survival [13] 9 | insulin secretion stimulation [14] 1.9% | tube area decrease [4] 11.7% | GLP1 secretion stimulation [15] 2.9% | inhibition [16] 1.17% | mean signal [8] 201 | red/green cell ratio (normalised) [9] 1.02 | outcome [17] | z-score [10, 22] -0.364 and -0.238 and 0.591 | remaining NAD [18] 10 nM | luciferase signal [11] 40 AU

CCN(CC)CC(=O)Nc1c(C)cc(C)cc1C
inactive: insulin secretion stimulation [14] -0.3% | viability decrease [3] -7.6% | tube area decrease [4] 7.2% | GLP1 secretion stimulation [15] -3.6% | inhibition of viability [5] 4.6% | viability decrease (inhibition) [6] 6%
active: viability decrease (inhibition) [7] -2%
